Compounds without any hit were thinned out: in the full panel of roughly 83,000, 20% have a hit.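 Compound tested at a single concentration for 48 hours in 96-well plates; a percent growth value below 10 was scored as active.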 Activity calls are given as the source filed them.
Key:
Test in all cases: NCI-60 one-dose screen, 48 h (100 = growth as untreated, 0 = no growth, -100 = all killed)
Conditions in all cases: 10 µM
[1] = system: RPMI-8226 leukemia
[2] = system: OVCAR-8 ovarian
[3] = system: OVCAR-5 ovarian
[4] = system: OVCAR-4 ovarian
[5] = system: SK-OV-3 ovarian
[6] = system: IGROV1 ovarian
[7] = system: OVCAR-3 ovarian
[8] = system: HS 578T breast
[9] = system: NCI/ADR-RES ovarian
[10] = system: T-47D breast
[11] = system: BT-549 breast
[12] = system: MDA-MB-435 melanoma
[13] = system: SW-620 colon
[14] = system: MCF7 breast
[15] = system: HCT-116 colon
[16] = system: HCC-2998 colon
[17] = system: KM12 colon

Measured: growth

CCOC(=O)C1(CC(C)C)CCOC1=O (configuration not stated)
inactive: [1] 95.6% | [2] 93.8% | [3] 97% | [4] 95.5% | [5] 101% | [6] 119% | [7] 104% | [8] 110% | [9] 98.8% | [10] 99% | [11] 105% | [12] 104% | [13] 98.3% | [14] 93.5% | [15] 107% | [16] 106% | [17] 99.3%

C#Cc1ccc(-n2c(/C=C/c3ccc(O)c(OC)c3)nc3ncccc3c2=O)cc1
inactive: [1] 83.5% | [2] 97.1% | [3] 108% | [4] 80.8% | [5] 107% | [6] 95.6% | [7] 100% | [8] 104% | [9] 109% | [10] 91.1% | [11] 95.5% | [12] 71.2% | [13] 102% | [14] 89.1% | [15] 97.4% | [16] 112%

CC12O[C@H](C[C@@H](OC(=O)c3ccccc3)[C@H]1O)n1c3ccccc3c3c4c(c5c6ccccc6n2c5c31)C(=O)NC4=O
inactive: [1] 54.6% | [2] 86.5% | [3] 59.3% | [4] 84.5% | [5] 12.6% | [6] 62% | [7] 103% | [8] 69.3% | [9] 77.8% | [10] 59.3% | [11] 84.8% | [12] 60.2% | [13] 60.2% | [14] 69.3% | [15] 70.1% | [16] 87.2% | [17] 19.3%

N#CCCN1C/C(=C/c2ccccc2)C(=O)/C(=C/c2ccccc2)C1
inactive: [3] 84.4% | [4] 40.5% | [5] 67.8% | [6] 55.8% | [7] 16% | [10] 68% | [11] 44.3%
active: [1] -14.4% | [2] 0.855% | [8] -9.54% | [9] 1.6% | [12] -30.9% | [13] -24.9% | [14] -12% | [15] -81.7% | [16] -81%

O=C1/C(=C\c2ccc(Cl)cc2)CN(C(=S)Nc2ccccc2)C/C1=C\c1ccc(Cl)cc1
active: [1] -29.8% | [2] -5.17% | [3] -74.1% | [4] -26% | [5] -42.3% | [6] -72.9% | [7] -87.6% | [8] -23.1% | [9] 1.25% | [10] -2.82% | [11] -66.6% | [12] -82.1% | [13] -84.9% | [14] -83.9% | [15] -62.8% | [16] -89%

COc1ccc(Nc2ncnc3c2c(SC)nn3-c2ccccc2)cc1
inactive: [1] 85.3% | [2] 98% | [3] 96.7% | [4] 73.3% | [5] 109% | [6] 88.4% | [7] 99.1% | [8] 136% | [9] 91.9% | [10] 70.7% | [11] 96.5% | [12] 97.8% | [13] 103% | [14] 103% | [15] 89.2% | [16] 103%

COc1ccc(C(=O)/C=C/c2cc(-c3cc(OC)c(OC)c(OC)c3)n[nH]2)cc1
inactive: [2] 16.1% | [3] 47.8% | [4] 45.6% | [5] 25.7% | [6] 43.2% | [7] 11.1% | [8] 71.3% | [9] 25.9% | [10] 13.6% | [11] 14.4% | [12] 15.6% | [14] 16.5% | [16] 91.3%
active: [1] -38.8% | [13] -37.6% | [15] -76.3% | [17] -60.1%

COc1cc(NC(=O)CCSc2nc3ccc(C)cc3c(=O)n2Cc2ccccc2)cc(OC)c1OC
active: [4] -32.1% | [8] 6.72%
inactive: [1] 83.8% | [2] 29.9% | [3] 94.2% | [5] 30.2% | [6] 110% | [7] 67.9% | [9] 83.8% | [10] 65.6% | [11] 95.5% | [12] 92.1% | [13] 84.5% | [14] 77.6% | [15] 35% | [16] 112%

CCOC(=O)N1C/C(=C/c2ccc(OC)cc2)C(=O)/C(=C/c2ccc(OC)cc2)C1
active: [1] -14.8% | [7] 0.817% | [8] -15.8% | [11] -12.8% | [12] -33.4% | [13] -38.7% | [14] -5.59% | [15] -82.8% | [16] -92.5%
inactive: [2] 19.6% | [3] 95% | [4] 58% | [5] 26.9% | [6] 17.2% | [9] 21.7% | [10] 43.7%

CCOC(=O)N1C/C(=C/c2ccc(F)cc2)C(=O)/C(=C/c2ccc(F)cc2)C1
active: [1] -29% | [2] 9.76% | [4] 9.8% | [6] -34.1% | [7] -29.2% | [8] -10.5% | [9] 9.49% | [11] -44.3% | [12] -47.4% | [13] -66% | [14] -45.9% | [15] -83.9% | [16] -80.9%
inactive: [3] 24.2% | [5] 12.7% | [10] 30.5%

COc1ccc(/C=C2/CN(C(=O)c3ccccc3F)C/C(=C\c3ccc(OC)cc3)C2=O)cc1
inactive: [2] 19% | [3] 106% | [4] 61.3% | [5] 76.7% | [6] 30.6% | [7] 26.9% | [8] 38.9% | [9] 50.4% | [10] 62.7% | [11] 37%
active: [1] -19% | [12] -46.2% | [13] -42.3% | [14] 8.16% | [15] -62.6% | [16] -73.1%

Cc1[nH]nc2c1C(c1cnn(C)c1)C(C#N)=C(N)O2 (configuration not stated)
inactive: [1] 99.3% | [2] 99.8% | [3] 109% | [4] 101% | [5] 103% | [6] 106% | [7] 106% | [8] 104% | [9] 108% | [10] 96.4% | [11] 102% | [12] 101% | [13] 102% | [14] 98% | [15] 104% | [16] 110%

COc1cc(Nc2ncnc(Nc3ccc4c(n3)NC(=O)C(C)(C)O4)n2)cc(OC)c1OC
inactive: [1] 20.6% | [2] 24.1% | [3] 29.3% | [4] 39.8% | [7] 35.9% | [9] 34.2% | [10] 34.5% | [11] 33.7% | [12] 16.6% | [13] 32.9% | [14] 21.9% | [15] 24.2% | [16] 79.1%
active: [5] -19.6% | [6] -46.1% | [8] -20.4%

CCC(=O)N1C/C(=C/c2ccc(Cl)cc2)C(=O)/C(=C/c2ccc(Cl)cc2)C1
inactive: [8] 22.2% | [9] 14.9% | [10] 26%
active: [1] -37% | [2] 1.63% | [3] 2.37% | [4] 8.11% | [5] -34.8% | [6] -66.1% | [7] -47.2% | [11] -18.7% | [12] -58.6% | [13] -63.6% | [14] -77.9% | [15] -85.4% | [16] -89.3%

O=C1/C(=C\c2ccc(Cl)cc2)CN(C(=O)c2ccccc2)C/C1=C\c1ccc(Cl)cc1
inactive: [3] 83.8% | [4] 36% | [5] 59.3% | [9] 28.3% | [10] 67.2% | [11] 19.8%
active: [1] -25% | [2] 4.04% | [6] 4.31% | [7] -8.04% | [8] 5.5% | [12] -18.1% | [13] -33.8% | [14] 2.9% | [15] -48.2% | [16] -71.8%

Cc1ccc(C(=O)N2C/C(=C/c3ccccc3)C(=O)/C(=C/c3ccccc3)C2)cc1
active: [1] -23.1% | [8] 9.99% | [12] -14.1% | [14] 7.53% | [15] -55.5% | [16] -48%
inactive: [2] 48.7% | [3] 105% | [4] 75.3% | [5] 78.9% | [6] 69.1% | [7] 57.9% | [9] 66.1% | [10] 61.8% | [11] 49.2% | [13] 15.8%

N#CCCN1C/C(=C/c2ccc(Br)cc2)C(=O)/C(=C/c2ccc(Br)cc2)C1
active: [1] -14% | [2] -17.3% | [3] 2.15% | [4] 0.905% | [5] 9.84% | [6] -69.1% | [7] -65.2% | [10] 6.33% | [11] -23.3% | [12] -43.3% | [13] -53.7% | [14] 0.16% | [15] -50.8% | [16] -87.4%
inactive: [8] 12.4% | [9] 16.8%

Nc1cc2c(cc1Cl)-c1ccc([N+](=O)[O-])cc1/C2=N\O
inactive: [1] 44.7% | [2] 99.5% | [3] 145% | [4] 88.9% | [5] 97% | [6] 57.1% | [7] 86.6% | [8] 106% | [9] 95.1% | [10] 101% | [11] 89% | [12] 51.3% | [13] 38.6% | [14] 79.2% | [15] 43.2% | [16] 97.3% | [17] 65%

Reference: PubChem BioAssay (NCI)
